# Test system: PPARg DBDmut IVT, anti-PPARg (DBD mutation: PPARg1 K132A/R137A, NR concentration 270 nM)
# Experiment: PBM binding z-score (relative to random genomic background probes); higher = stronger binding; sequences stand for … in GC…GCGATTGACAGCGTAGAATGAAGG
# Procedure, shortened: (§1)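 Antibodies against each partner of ligand-free nuclear receptor dimers (one per run) detected binding on custom Agilent 4×180K protein-binding microarrays after 1 h incubation. The double-stranded probes had 34-nt variable regions carrying direct-repeat seeds, single-nucleotide variants, half-site ablations and random human genomic background sequences. Binding z-scores, from regression-normalized fluorescence, use the random background probes as reference.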
row,Sequence,PBM binding z-score
1,CGTCCAAGGTCAAAGGGCAGTGAAGAGATGACGG,0.196
2,CCGACTGGGGCAGAAAGGTTACCAGACCATCCGG,-1.01
3,AGTCAAAGTTCATCTCGGTAACGTAAGATATGCT,1.05
4,TATACAGGGTCAAAGGCCAGAGTACGAATGTCGA,1.49
5,AGAACGAGGGCAATGACTTGATAGCACGGGTGGC,-0.215
6,GGAGCGAGGGCAAGTTGATAGCAGAGTTTGATGG,-0.911
7,TCTTATAGATCAGCAGGTTAAGAAAGCTGGCCAA,-0.0268
8,GCTGCTAGGTGAACTGATGGTCAGCTAAAGCTCG,-1.06
9,AGAATGACGTTACCAAAGATCAGGGAAACGCTTG,0.258
10,ATACAAAGGTGATCGTGAGGTCGTTGATACTAAC,0.894
11,GCGTATAGGTAATACAAGGTGAAAGTCCGATTGT,-0.802
12,TCTAGCAGGCCAGAAGGTCACTCAAGAGGTACGG,-1.25
13,CCTTACGGGTCACTCCAGGTTATAGCGTCGGAGT,-0.822
14,ATCTCTAGGTAACAAGTGCAGTGAAAGAGAGGAC,0.573
15,GATACAGGGTCTGCTAGAGGCCAGAGTATGGAAA,-1.35
16,TGTGCTAGGTCAACGATGGTCAGCTAATCTGCTA,0.0393
17,ATCTCTAGGGAACCAAGTTCAGTGAATGCCGAAC,0.863
18,TCTATTAGTTGAAGGGCAACCAACGAGTCCGTTT,1.16
19,CGAACTAGGTCAGAACAGGACAGTAAAGGATGAT,1.17
20,CCAGACAGCTGAGAAGGTAACTCAGCCTCGATTA,-0.867

row,Sequence,PBM binding z-score
1,TAGCCCAGGTCATGCGGGCCAGTATAGTGTCGGC,-0.838
2,CGAACGAGGGCAGGAGTTGATAGCAAATGCCGAT,-0.762
3,TCAGACAGGTGAAGGTAACTAAGGTACGCAGTCG,0.42
4,TCTAGCAGGCCAGAGGGTCACACAAGAGGTACGG,-0.172
5,CCTACTGGGCCATTCAGATGTCATTGATCATATG,0.0316
6,TCTGCTAGATCAGTTGGTCAGCTAACGAGCTGCC,-0.675
7,TATACAGGGACAAAGGCCAGAGTACGAATGTCGA,0.636
8,ATCTCTAGGTAAAGTTCAGGGAAAGATCGATAGA,1.09
9,AGAATGAGGTTACCAAAGATCAGGGACACGCTTG,0.0801
10,TCTAGTAGTTGATTAGGGCAACCGAAACAGCGGA,0.23
11,TCGAGTAGGATACCAATGGGGCATTCAGCTTTCT,-1.29
12,GCTGCTAGGTCAACTGATGATCAGCTAAAGCTCG,0.333
13,GCGACTGGGGCATCAGCCGGTTACCATAACTTAA,-1.34
14,TCATATAGGTAAATGCTAGGTGAGAGTCCGATCT,0.825
15,CGAACTAGGTCATTGTCAGGACAGTGAATAGTAA,6.24
16,CGTCAAAGTTCATCTAAGGTAACGTAAAGCACGC,1.11
17,AATAGAGGGTCATCGTAGGCCAGAGTACGCACAG,0.46
18,TCGGGTAGGTTAGTCGGGGCATTCAGCCAACATA,0.0537
19,CCTAGCAGGCCAGGGTAACTCAAGCATTTCGCTT,-1.83
20,TCTGCTAGGTCAGTTGGTGAGCTAACGAGCTGCC,1.14

# Test system: PPARg homodimer (NR concentration 180 nM)
# Experiment: as above
# Procedure, shortened: as §1
row,Sequence,PBM binding z-score
1,CGTCCAAGGTCAAAGGGCAGTGAAGAGATGACGG,2.9
2,CCGACTGGGGCAGAAAGGTTACCAGACCATCCGG,0.446
3,AGTCAAAGTTCATCTCGGTAACGTAAGATATGCT,2.38
4,TATACAGGGTCAAAGGCCAGAGTACGAATGTCGA,2.55
5,AGAACGAGGGCAATGACTTGATAGCACGGGTGGC,0.348
6,GGAGCGAGGGCAAGTTGATAGCAGAGTTTGATGG,0.261
7,TCTTATAGATCAGCAGGTTAAGAAAGCTGGCCAA,0.0461
8,GCTGCTAGGTGAACTGATGGTCAGCTAAAGCTCG,-0.326
9,AGAATGACGTTACCAAAGATCAGGGAAACGCTTG,0.216
10,ATACAAAGGTGATCGTGAGGTCGTTGATACTAAC,1.53
11,GCGTATAGGTAATACAAGGTGAAAGTCCGATTGT,0.129
12,TCTAGCAGGCCAGAAGGTCACTCAAGAGGTACGG,2.43
13,CCTTACGGGTCACTCCAGGTTATAGCGTCGGAGT,2.29
14,ATCTCTAGGTAACAAGTGCAGTGAAAGAGAGGAC,0.521
15,GATACAGGGTCTGCTAGAGGCCAGAGTATGGAAA,-0.406
16,TGTGCTAGGTCAACGATGGTCAGCTAATCTGCTA,1.1
17,ATCTCTAGGGAACCAAGTTCAGTGAATGCCGAAC,0.45
18,TCTATTAGTTGAAGGGCAACCAACGAGTCCGTTT,0.593
19,CGAACTAGGTCAGAACAGGACAGTAAAGGATGAT,1.1
20,CCAGACAGCTGAGAAGGTAACTCAGCCTCGATTA,0.219

row,Sequence,PBM binding z-score
1,TAGCCCAGGTCATGCGGGCCAGTATAGTGTCGGC,0.868
2,CGAACGAGGGCAGGAGTTGATAGCAAATGCCGAT,-0.323
3,TCAGACAGGTGAAGGTAACTAAGGTACGCAGTCG,0.309
4,TCTAGCAGGCCAGAGGGTCACACAAGAGGTACGG,1.57
5,CCTACTGGGCCATTCAGATGTCATTGATCATATG,0.0941
6,TCTGCTAGATCAGTTGGTCAGCTAACGAGCTGCC,-2.6
7,TATACAGGGACAAAGGCCAGAGTACGAATGTCGA,0.776
8,ATCTCTAGGTAAAGTTCAGGGAAAGATCGATAGA,2.21
9,AGAATGAGGTTACCAAAGATCAGGGACACGCTTG,0.873
10,TCTAGTAGTTGATTAGGGCAACCGAAACAGCGGA,-0.0887
11,TCGAGTAGGATACCAATGGGGCATTCAGCTTTCT,-1.04
12,GCTGCTAGGTCAACTGATGATCAGCTAAAGCTCG,1.28
13,GCGACTGGGGCATCAGCCGGTTACCATAACTTAA,-0.348
14,TCATATAGGTAAATGCTAGGTGAGAGTCCGATCT,0.0695
15,CGAACTAGGTCATTGTCAGGACAGTGAATAGTAA,3.98
16,CGTCAAAGTTCATCTAAGGTAACGTAAAGCACGC,3.01
17,AATAGAGGGTCATCGTAGGCCAGAGTACGCACAG,2.99
18,TCGGGTAGGTTAGTCGGGGCATTCAGCCAACATA,0.765
19,CCTAGCAGGCCAGGGTAACTCAAGCATTTCGCTT,-0.387
20,TCTGCTAGGTCAGTTGGTGAGCTAACGAGCTGCC,-0.166
